SF-1 inh = blocks the human nuclear receptor SF-1 | CHO-K1 Gal4-SF-1 LBD luciferase reporter | inhibition, % at 10 µM | 65,000 compounds, 0.55% hits;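 active = inhibition above the mean inhibition of all tested compounds plus 3 SD, cut at about 48% in these data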;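 also: 0% = SF-1 transfected cells with DMSO and 100% = mock-transfected cells lacking SF-1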
Target sequence (Q13285 whole entry, looked up, the tested form may be a part): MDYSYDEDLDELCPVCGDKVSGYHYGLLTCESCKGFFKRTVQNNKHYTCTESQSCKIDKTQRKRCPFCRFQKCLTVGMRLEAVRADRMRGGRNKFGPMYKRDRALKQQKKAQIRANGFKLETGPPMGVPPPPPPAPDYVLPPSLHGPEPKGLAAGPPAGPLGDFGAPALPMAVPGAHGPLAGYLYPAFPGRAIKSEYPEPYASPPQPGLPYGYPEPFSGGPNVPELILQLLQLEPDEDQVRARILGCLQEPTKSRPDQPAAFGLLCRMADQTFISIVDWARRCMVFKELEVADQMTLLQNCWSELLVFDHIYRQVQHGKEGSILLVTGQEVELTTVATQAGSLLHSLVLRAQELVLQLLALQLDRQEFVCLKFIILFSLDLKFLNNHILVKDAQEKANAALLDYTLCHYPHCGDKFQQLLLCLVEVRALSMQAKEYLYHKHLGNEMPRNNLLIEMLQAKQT
An asterisk follows results filed as active. The full list was thinned out, with hits kept by preference.

SMILES | SF-1 inh
COc1cccc(OCCN2CCN(c3ncnc4c3cnn4-c3ccccc3)CC2)c1 | 6
CCOC(=O)COc1nc(Nc2ccccc2C)nc(N(C)C)n1 | -7
CC1(C)CNC(=O)c2sc(N3CCOCC3)nc2C1 | -4
FC(F)(F)c1cnc(Nc2ccc(N3CCOCC3)cc2)c(Cl)c1 | 4
Cc1ccc2c(c1)C(N1CCCC1=O)CC(c1ccco1)N2 (centres undefined) | -58
COc1ccc(CN/C=C2\CCCCC2=O)cc1 | 0
COCCN(CC(=O)NCc1ccccc1)C(=O)CCC(=O)Nc1nccs1 | -15
O=C(Cn1ncn2c(cc3ccccc32)c1=O)NCc1ccco1 | -8
COc1nc(OC)nc(N2CCC(C(=O)NCC3CCCCC3)CC2)n1 | -8
CCOC(=O)N1CCC(C(=O)Nc2ccc(OCC)cc2)CC1 | -17
COc1ccccc1CC(=O)N1CCN(c2cccc(C(F)(F)F)c2)CC1 | 48*
COC(=O)c1cc2oc3ccccc3c2n1Cc1ccccn1 | 7
Cn1cnnc1SCc1ccc(-c2ccc(Br)cc2)o1 | 5
COc1ccccc1N(Cc1cc2cccc(C)c2[nH]c1=O)C(=O)C(C)C | 2
O=C(NC12CC3CC(CC(C3)C1)C2)c1ccc(S(=O)(=O)N2CCOCC2)cc1 | -2
CCn1c(C)nc2cc(-c3nc4n(n3)Cc3ccccc3-4)ccc21 | 96*
O=C(Cn1nnc(-c2ccccc2)n1)OCc1csc(-c2ccccc2)n1 | -19
Cc1ccc(Cl)cc1N1CCN(Cc2nc3c(c(=O)[nH]c(=O)n3C)n2Cc2ccccc2F)CC1 | -2
Cc1nc2ccc(NC(=O)Cn3cnc4c3c(=O)n(C)c(=O)n4C)cc2s1 | 3
O=C(c1ccccc1)c1c[nH]c2cc3c(cc2c1=O)OCCO3 | -50
COc1ccc(OC)c(NS(=O)(=O)c2ccc(N3CCCC3=O)cc2)c1 | 53*
CN(C)c1ccc(-c2nn3c(-c4cccnc4)nnc3s2)cc1 | 4
CC1CCN(c2ccc(NC(=O)c3cccnc3)cc2)CC1 | -59
CCOc1ccccc1C(=O)N1CCN=C1SC | 6
CCOc1ccc(-c2cc(CCCC(=O)Nc3cc(OC)ccc3OC)no2)cc1 | 57*
SMILES | SF-1 inh
CCN(CC)c1ccc(-c2nn3c(-c4ccccc4OC)nnc3s2)cc1 | 67*
Cc1cc(Nc2ccc(F)cc2F)n2ncnc2n1 | -9
Cc1nnc(SC(=O)N2c3ccccc3Sc3ccccc32)s1 | 65*
COCCCn1c(SCC(=O)Nc2ccc3c(c2)OCCO3)nnc1-c1ccoc1C | -15
Cc1nc(CSc2nnc(C)s2)cs1 | 5
Cn1ccc(C(=O)OCC(=O)c2ccccc2)n1 | -5
COCCCNC(=O)CCN1C(=O)COc2ccccc21 | 9
Cc1ccc(C)c(N2CCN(C(=O)CCCn3c(=S)[nH]c4cc5c(cc4c3=O)OCO5)CC2)c1 | 22
C=CCNC(=O)NS(=O)(=O)c1ccc(C)cc1 | 4
O=C(Nc1ccc2sccc2c1)c1ccc(Cl)s1 | -60
Cc1cccc2cc(C#N)c(SCC(=O)N3CC(=O)Nc4ccccc43)nc12 | 64*
COc1ccc(C(=O)Nc2cccc(OC)c2)cc1 | -81
O=C(CCN1C(=O)C2CC=C(Cl)CC2C1=O)N1CCCCC1 (centres undefined) | -3
c1ccc(Cn2nnnc2CN2CCCC2)cc1 | -4
CC(=O)C1=C(O)C(=O)N(CCc2c[nH]c3ccccc23)C1c1ccco1 (centres undefined) | -3
Cc1ccccc1-c1nc2cc(N)ccc2o1 | -58
Cc1cc(N2CCc3ccccc32)n2ncnc2n1 | 16
CC1=C(C)CC(C(=O)c2ccccc2)C(C(=O)O)C1 (centres undefined) | 20
O=C(CCC(=O)N(CC(=O)NC1CCCCC1)c1ccc2c(c1)OCO2)Nc1ccccn1 | -14
Nc1nonc1-c1noc(CCCN2C(=O)c3ccccc3C2=O)n1 | -50
Cc1cc(C)c2cc(C(c3nnnn3CC3CCCO3)N3CCN4CCCC4C3)c(=O)[nH]c2c1 (centres undefined) | -1
COc1cc2c(cc1NC(=O)c1ccc3c(c1)OCO3)oc1ccccc12 | -54
CCOc1ccc(S(=O)(=O)N2CCN(S(=O)(=O)c3ccc(OCC)cc3)C(C)C2)cc1 (centres undefined) | -7
O=c1c2ccccc2nnn1CSc1nnc2ccccn12 | -78
CNC(=O)CCc1nc(-c2ccc(C(C)(C)C)cc2)no1 | 88*
SMILES | SF-1 inh
OCCOCCNc1ncnc2c1cnn2-c1ccc(Cl)cc1 | -64
Cc1ccc(OCCSc2nnc(-c3ccncc3)n2C)cc1 | 6
COC(=O)c1cccc(C(=O)Nc2ccc(C)cc2)n1 | -50
OC(COCC1COc2ccccc2O1)CN1CCN(c2ccccn2)CC1 (centres undefined) | 3
COc1ccc(-n2ncc3c(N(C)C4CCCCC4)ncnc32)cc1 | 74*
CC(=O)c1cccc(NC(=O)CN(c2ccc(C)cc2)S(=O)(=O)c2cccc3nonc23)c1 | 9
COc1ccc(N2CCN(C(c3cccs3)C(C)NC(=O)c3ccco3)CC2)cc1 (centres undefined) | -16
CCOC(=O)N1CCN(C(=O)c2ccc3c(SCC(=O)O)c4c(nc3c2)CCC4)CC1 | 10
Cc1cccc(-n2ncc3c(N4CCOCC4)ncnc32)c1 | 65*
O=C(/C=C/Nc1ccc(F)c(Cl)c1)c1ccco1 | -55
O=C(NCCCn1ccnc1)C1c2ccccc2Oc2ccccc21 | 5
CCC(NC(=O)Nc1nnc(C(F)(F)F)s1)(C(F)(F)F)C(F)(F)F | 94*
Cc1oc2cc(O)cc(O)c2c(=O)c1-c1ccc2c(c1)OCCCO2 | -50
c1ccc(/N=C2\N=C(Nc3ccccn3)c3ccccc32)nc1 | 86*
NC(=O)CS(=O)(=O)c1nc2ccccc2n1Cc1ccccc1F | 10
CCCCCOc1ccc(CN2CCOCC2)cc1Cl | -61
Cc1ccsc1C(=O)OCC(=O)Nc1sccc1C(N)=O | -74
CCn1c(SCC(=O)NCCOc2ccccc2)nc2ccccc2c1=O | 7
O=C(Cn1nc(-c2ccc(Cl)cc2)ccc1=O)NCCN1CCOCC1 | 3
Cc1ccc(-c2cn3nc(C)c(C)nc3n2)cc1 | 79*
CCOc1ccc(NC(=O)c2ccccc2OC)cc1 | -73
CCCC(=O)N1CCN(c2ccc(NC(=O)c3cc4ccccc4o3)cc2Cl)CC1 | 48*
CN(c1ccc(C(=O)Nc2ccccc2C(F)(F)F)cc1)S(C)(=O)=O | -15
O=C(O)c1oc2ccccc2c1CN1CCN(c2ccccc2)CC1 | -14
CCOc1ccc(-c2noc(CCC(=O)O)n2)cc1 | 53*
SMILES | SF-1 inh
Cn1c(COc2ccc3ccccc3c2)nnc1SCC(=O)O | 10
COc1ccc(O)c(C(=O)CC(=O)c2ccc(F)cc2)c1 | 52*
COc1ccc(N2CCN(CCCNC(=O)C3CCCN(S(=O)(=O)c4cnc[nH]4)C3)CC2)cc1 (centres undefined) | -14
CCOCC(=O)Nc1cccc(Br)c1 | -10
Cn1c(CSc2nc3ccccc3s2)nc2ccccc21 | -71
c1ccc(-c2csc(Nc3cccnc3)n2)nc1 | -57
O=C(COC(=O)CSCC(=O)N1CCCCC1)Nc1ccc(Cl)cc1 | 5
Cc1ccc(S(=O)(=O)Nc2cccc3ncccc23)s1 | 91*
Cc1cc2c(c(=O)n1CCCn1ccnc1)C(c1ccco1)C(C#N)=C(N)O2 (centres undefined) | 5
CS(=O)(=O)N(CC(=O)NCc1ccncc1)c1cc(Cl)cc(Cl)c1 | 14
CCCNC(=O)c1cc(-c2ccc(Br)cc2)on1 | -58
Cc1noc(C(=O)Nc2ccc3c(c2)OCO3)c1Cl | -61

Compound activity from PubChem BioAssay.
